# Values without a mark were called inactive.
# System: Aedes aegypti larvae
# Experiment: larval motility relative to same well at 0 h (fraction); higher = more motile (less active compound), active = 0.4 or less
# Conditions: 10 µM
# In short: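 Each 96-well plate held about 10 Aedes aegypti larvae per well in 100 µL, along with solvent and larvicide control wells. Compounds were present at 10 µM with 1% v/v DMSO, and INVAPP recorded 200-frame movies at 100 ms intervals at 0, 2 and 24 h. Relative motility divides each well's score by its baseline score from the first recording, with the median taken across independent larval batches, of which there were three.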
Structure (SMILES),larval motility (2 h),larval motility (24 h)
NC(=O)c1ccccc1NC(=O)c1ccc(C(=O)Nc2ccccc2C(N)=O)cc1,0.724,0.755
CCc1nc(N)nc(N)c1C#CCc1ccccc1,0.589,0.658
COc1ccc(-n2cnc3cc(NCc4ccco4)ccc32)cc1,0.835,1.63
O=C(O)COc1cccc2c1CC[C@](O)(COC(=O)N(c1ccccc1)c1ccccc1)C2,0.909,0.745
COc1ccccc1NC(=O)c1ccccc1Sc1ccc([N+](=O)[O-])cc1,0.911,0.861
CC[C@H](CO)Nc1nc(NCc2ccccc2)c2ncn(C(C)C)c2n1,0.799,0.755
OC1O[C@H](CSc2ccc(F)cc2)[C@@H](O)[C@H]1O (stereo not given in full),1.09,1.32
CC(C)Oc1ccc(-n2cnc3cc(/C=C\c4ccc(C(C)(C)O)cc4)ccc32)cc1,0.656,1.03
Cc1ncc([N+](=O)[O-])n1CC(C)O (stereo not given),1.43,1.55
CC(C)Cn1c(=O)n(C)c(=O)c2c(-c3cncn3C)n(Cc3cccc4ccccc34)nc21,0.612,0.874
O=C(/C(=C/c1ccc(Cl)cc1Cl)n1ccnc1)c1ccc(Cl)cc1,0.446,1.04
N[C@@H]1CN(c2c(F)cc3c(=O)c(C(=O)O)cn([C@@H]4C[C@@H]4F)c3c2Cl)CC12CC2,0.745,1.11
Cc1cc(CCOc2c(C)cc(-c3nnn(C)n3)cc2C)on1,0.857,0.768
O=C(O)c1cc(-c2ccc(Br)cc2)nc2ccc(Cl)cc12,1.05,0.76
Cc1cc(C)n2nc(C(=O)NS(=O)(=O)c3c(C)cccc3OC(F)(F)F)nc2n1,1.04,1.13
Clc1cc(Cl)c2c(c1)CCc1ccccc1C2n1ccnc1 (stereo not given),0.769,0.987
CNC(=O)C1O[C@@H](n2cnc3c(NCc4cccc(I)c4)nc(Cl)nc32)[C@H](O)[C@@H]1O (stereo not given in full),0.688,0.817
OB1OCc2c1ccc(Cl)c2F,0.987,1.19

Structure (SMILES),larval motility (2 h),larval motility (24 h)
O=C1CCC(N2C(=O)c3ccccc3C2=O)C(=O)N1 (stereo not given),1.17,1.13
NC[C@H]1OB(O)c2c(OCCCO)cccc21,1.28,1.61
NC(=O)c1ccc(I)c([N+](=O)[O-])c1,0.749,0.429
O=C(Nc1nnc(-c2ccc(Cl)cc2)o1)c1nc2ccccc2s1,0.919,1.05
NC(=O)c1c(N)sc2c1CCCCC2,0.947,1.32
CCCNc1ccc(S(=O)(=O)Nc2cc(C)on2)cc1,0.414,0.825
CCCCc1ccc(-c2nc(C)c(C(=O)OC)s2)cc1,1.33,0.97
O=C(/C=C\n1cnc(-c2cc(C(F)(F)F)cc(C(F)(F)F)c2)n1)NNc1ccccn1,1.12,1.17
C[C@H](NC(=O)C(=O)Nc1ccccc1C(C)(C)C)C(=O)N[C@@H](CC(=O)O)C(=O)COc1c(F)c(F)cc(F)c1F,0.777,1.23
Cc1ccc(C)c(OCCCCCCN2C[C@H](O)[C@@H](O)[C@H](O)[C@H]2CO)c1,0.635,0.552
O=C1c2cccc3cccc(c23)C(=O)N1CC1CO1 (stereo not given),0.906,0.936
CCCc1ccc(-c2cc3cn([C@H]4C[C@H](O)[C@@H](CO)O4)c(=O)nc3o2)cc1,0.729,0.902
CC(C)(C)OC(=O)NCc1ccc(C(=O)N[C@H]2CCOC2=O)cc1,0.701,0.769
O=C(Nc1ccc(-c2ccccc2)cc1)C1=C(O)C(Cc2ccccc2)OC1=O (stereo not given),0.886,0.946
Cc1ccccc1NC(=O)Nc1cccc([N+](=O)[O-])c1,1.19,1.34
Nc1nc(O)c2ncn(COC(CO)CO)c2n1,1.05,0.821
O=C(Nc1ncc(Cc2cccc3ccccc23)s1)C1CCCCC1,1.07,1.56
